Records with an inconclusive call do not appear. Calls of active or inactive are those of the source. Unless noted, calls come from the whole dose curve.

Test [1] is described as follows: qHTS assay to identify small molecule agonists of the sonic hedgehog signaling (Shh) pathway (AID 1259368). Note: nearly all actives have a fitted effect of over 15% in size. Note: potency is the fitted concentration of half-maximal effect. In outline: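 3T3Gli1-Luc (NIH/3T3 clone, stable Gli1-Luc); 4 hr pre-incubation, then cpd in DMSO 24 hr, 37 C/5% CO2; luciferase reagent 30 min RT; luminescence.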
Test [2] can be described thus: qHTS assay to identify small molecule antagonists of the sonic hedgehog signaling (Shh) pathway (AID 1259369). Note: nearly all actives have a fitted effect of over 45% in size. Note: potency is the fitted concentration of half-maximal effect. In outline:
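3T3Gli1-Luc, conditioned-medium-stimulated, 24hr cpd, 37C/5% CO2; Gli1-driven firefly Luc luminescence after 30min RT with luciferase reagent. Cells plated 4hr before cpd.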
On the technique in general: qHTS replaces the single test concentration by a dilution series.

Test [3] in a line: qHTS assay to identify small molecule agonists of the androgen receptor (AR) signaling pathway in the presence of an antagonist - cell viability counter screen (AID 1259379; active = well fitted curve in the direction sought with a large enough effect in the repeat runs; an effect the other way counts as inactive or inconclusive; note: nearly all actives have a fitted effect of over 25% in size; note: potency is the fitted concentration of half-maximal effect). The method, boiled down: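 Cells: MDA-kb2 (MMTV-luc, AR and GR elements), 3,000/well, 5 hr settle. Added: nilutamide 3.0uM final, then compounds (15 conc.). Incubation: 16 hr, 37C, no CO2. Read-out: CellTiter-Fluor, 1 hr, fluorescence.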

Test [4] is described as follows: qHTS assay to identify small molecule agonists of the estrogen receptor beta (ER-beta) signaling pathway - cell viability counter screen (AID 1259380; active = well fitted curve in the direction sought with a large enough effect in the repeat runs; an effect the other way counts as inactive or inconclusive; note: nearly all actives have a fitted effect of over 30% in size; note: potency is the fitted concentration of half-maximal effect). The method, boiled down:
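HEK293T ER-beta-UAS-bla; 2% CS-FBS; 6 hr pre-plate, 16 hr cpd at 37C/5% CO2; LiveBLAzer read first, then CellTiter-Glo 30 min RT, luminescence.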

The target in test [5] is Estrogen receptor (Homo sapiens) (UniProt P03372). Nature of the test: qHTS assay to identify small molecule agonists of the estrogen receptor alpha (ER-alpha) signaling pathway in the presence of an antagonist (AID 1259383). Note: top concentration of the series differs between compounds; nearly all actives have a fitted effect of over 15% in size. The method, boiled down: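 VM7Luc4E2, endog. ER-alpha + 4×ERE-luc; charcoal-stripped FBS, phenol red-free, 5 d; 24hr plating; +10.0nM ICI-182,780 (final); cpds 15 conc, 22hr, 37C/5% CO2; ONE-Glo luminescence.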
Chain of Estrogen receptor (Homo sapiens) (P03372 whole entry, looked up): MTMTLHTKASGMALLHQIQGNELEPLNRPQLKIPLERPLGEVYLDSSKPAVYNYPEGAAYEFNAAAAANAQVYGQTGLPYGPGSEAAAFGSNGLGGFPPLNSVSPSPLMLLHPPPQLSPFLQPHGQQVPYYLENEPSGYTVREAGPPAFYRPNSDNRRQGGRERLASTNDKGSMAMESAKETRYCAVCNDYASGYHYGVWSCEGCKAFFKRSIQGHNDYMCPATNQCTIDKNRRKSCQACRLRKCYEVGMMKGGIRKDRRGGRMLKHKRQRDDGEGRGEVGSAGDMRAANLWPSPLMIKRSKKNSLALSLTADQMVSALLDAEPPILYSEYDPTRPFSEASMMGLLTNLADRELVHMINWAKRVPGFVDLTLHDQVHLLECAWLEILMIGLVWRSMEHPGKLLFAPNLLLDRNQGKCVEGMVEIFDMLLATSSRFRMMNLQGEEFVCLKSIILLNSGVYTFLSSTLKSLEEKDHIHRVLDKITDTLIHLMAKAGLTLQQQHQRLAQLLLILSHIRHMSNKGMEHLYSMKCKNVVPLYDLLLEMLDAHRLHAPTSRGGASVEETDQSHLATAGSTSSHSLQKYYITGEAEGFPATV

Test [6] can be described thus: qHTS assay to identify small molecule agonists or antagonists of the thyroid stimulating hormone receptor (TSHR) signaling pathway - wild type cell line counter screen (AID 1259384). The method, boiled down:
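Wild-type HEK293 cells were plated 18 h at 37 C/5% CO2, pin-dosed with compound plus Ro20-1724 medium, held 30 min at room temperature, then given cAMP-d2 and anti-cAMP-cryptate; fluorescence was read after 1 h. Fifteen concentrations, triplicate.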

Test [7] is described as follows: qHTS assay to identify small molecule antagonists of the estrogen receptor beta (ER-beta) signaling pathway - cell viability counter screen (AID 1259382; active = well fitted curve in the direction sought with a large enough effect in the repeat runs; an effect the other way counts as inactive or inconclusive; note: series mostly up to about 92 µM; nearly all actives have a fitted effect of over 55% in size). In outline: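 Cells: ER-beta-UAS-bla HEK293T, 2,000/well, 2% CS-FBS, 6 hr settle. Cpd + E2 (1nM final), 16 hr, 37C/5% CO2. Bla FRET substrate 2 hr RT, then CellTiter-Glo 30 min RT, luminescence.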
Test [8] deals with Androgen receptor (Homo sapiens) (UniProt P10275). Nature of the test: qHTS assay to identify small molecule agonists of the androgen receptor (AR) signaling pathway in the presence of an antagonist (AID 1259381). Note: nearly all actives have a fitted effect of over 15% in size. In outline:
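MDA-kb2 cells, 3,000/well, rested 5hr at 37C/0% CO2 → nilutamide 3.0uM final or buffer → compounds, 15 conc. → 16hr at 37C → ONE-Glo, 30min RT → luminescence.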

The target in test [9] is Estrogen receptor beta (Homo sapiens) (UniProt Q92731). Nature of the test: qHTS assay to identify small molecule agonists of the estrogen receptor beta (ER-beta) signaling pathway (AID 1259377; active = well fitted activation curve with a large enough effect in the signal ratio in the repeat runs, not every such curve was filed as active; the % refers to the signal ratio). The method, boiled down:
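HEK293T ER-beta-UAS-bla; 2% charcoal-stripped FBS; cells pre-incubated 6 hr, compound 16 hr, 37C/5% CO2; LiveBLAzer B/G FRET substrate 2 h RT; fluorescence intensity read.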

The target is the same in test [10]. The test is described as follows: qHTS assay to identify small molecule antagonists of the estrogen receptor beta (ER-beta) signaling pathway (AID 1259378; active = well fitted inhibition curve with a large enough effect in the signal ratio in the repeat runs, not every such curve was filed as active; the % refers to the signal ratio). In outline: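 ER-beta-UAS-bla HEK293T (GripTite) cells in 2% charcoal-stripped FBS medium were preincubated 6 hr at 37C, dosed with compound, then stimulated with 1 nM E2 (final) for 16 hr; beta-lactamase reporter read by B/G FRET fluorescence after 2 hr substrate loading.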

Chain of Androgen receptor (Homo sapiens) (P10275 whole entry, looked up): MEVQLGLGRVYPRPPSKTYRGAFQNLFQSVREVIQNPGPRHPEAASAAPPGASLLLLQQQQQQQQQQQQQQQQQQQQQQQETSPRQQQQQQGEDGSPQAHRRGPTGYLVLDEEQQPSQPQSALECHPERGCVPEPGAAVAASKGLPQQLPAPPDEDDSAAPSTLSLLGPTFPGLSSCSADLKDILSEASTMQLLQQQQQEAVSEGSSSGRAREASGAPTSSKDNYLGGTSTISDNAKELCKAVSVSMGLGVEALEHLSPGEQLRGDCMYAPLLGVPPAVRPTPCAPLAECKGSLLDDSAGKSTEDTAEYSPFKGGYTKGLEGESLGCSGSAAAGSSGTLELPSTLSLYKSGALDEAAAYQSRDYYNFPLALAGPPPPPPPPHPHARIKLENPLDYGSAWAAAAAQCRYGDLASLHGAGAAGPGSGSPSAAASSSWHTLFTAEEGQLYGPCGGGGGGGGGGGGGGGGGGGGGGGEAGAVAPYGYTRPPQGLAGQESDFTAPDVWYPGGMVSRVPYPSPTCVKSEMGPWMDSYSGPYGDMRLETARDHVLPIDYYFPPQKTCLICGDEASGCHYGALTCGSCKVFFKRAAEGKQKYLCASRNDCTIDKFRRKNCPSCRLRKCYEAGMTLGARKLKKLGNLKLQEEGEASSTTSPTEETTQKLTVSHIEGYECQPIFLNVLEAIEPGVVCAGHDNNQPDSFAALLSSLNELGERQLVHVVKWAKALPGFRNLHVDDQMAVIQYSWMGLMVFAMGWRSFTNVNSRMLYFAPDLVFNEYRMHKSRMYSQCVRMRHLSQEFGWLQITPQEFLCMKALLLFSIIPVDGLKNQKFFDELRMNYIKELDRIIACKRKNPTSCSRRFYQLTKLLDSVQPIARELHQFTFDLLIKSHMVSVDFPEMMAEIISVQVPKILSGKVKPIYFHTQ
Chain of Estrogen receptor beta (Homo sapiens) (Q92731 whole entry, looked up): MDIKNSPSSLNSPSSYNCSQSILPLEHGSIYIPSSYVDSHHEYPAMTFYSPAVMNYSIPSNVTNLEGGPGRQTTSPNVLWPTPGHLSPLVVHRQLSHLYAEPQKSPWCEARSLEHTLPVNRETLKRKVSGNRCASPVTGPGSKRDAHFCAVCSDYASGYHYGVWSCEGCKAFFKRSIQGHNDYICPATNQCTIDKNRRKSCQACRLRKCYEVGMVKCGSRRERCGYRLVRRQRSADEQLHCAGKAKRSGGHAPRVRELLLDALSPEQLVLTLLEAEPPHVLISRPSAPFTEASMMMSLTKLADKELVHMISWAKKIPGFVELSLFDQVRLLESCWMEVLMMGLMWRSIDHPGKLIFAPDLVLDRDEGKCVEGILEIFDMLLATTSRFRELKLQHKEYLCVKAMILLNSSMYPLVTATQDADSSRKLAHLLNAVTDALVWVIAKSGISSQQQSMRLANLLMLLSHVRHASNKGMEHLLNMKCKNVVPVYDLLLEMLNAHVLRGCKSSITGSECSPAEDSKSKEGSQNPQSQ

As for `CC(COc1ccccc1)NC(C)C(O)c1ccc(O)cc1` (stereo unspecified), the Potency entry in test [1], in test [2], in test [3], in test [4] and in test [5] was “inactive” each time. Also, the call in test [6] was inactive.
On to `Nc1ccc(-c2ccc(F)cc2)cc1`, for which the Potency result in test [1], in test [2], in test [3], in test [4] and in test [5] was “inactive” in each case.
With `CCc1c(C)[nH]c2c1C(=O)C(CN1CCOCC1)CC2` (stereo unspecified), the Potency result in [1], in test [2], in test [3], in test [4] and in test [7] was “inactive” each time. Also, in test [6], the compound was classed as inactive.
As for `[O-][n+]1ccc(Cl)cc1`, the Potency entry in test [1], in test [2], in test [3] and in test [7] was “inactive” throughout.
For the compound `C1=COCCC1`, the Potency entry in test [1], in test [2], in test [3], in [7] and in test [5] was “inactive” each time.
Take `O=Cc1ccc([N+](=O)[O-])cc1`: the Potency entry in test [1], in test [2], in test [3] and in [4] was “inactive” each time. For the same compound, the compound was called inactive in test [6].
As to `O=P(c1ccccc1)(c1ccccc1)c1ccccc1`, the Potency entry in test [1], in test [2], in [3], in [4] and in test [5] was “inactive” throughout.
For the compound `O=S(=O)(O)c1cc(Cl)c(Cl)cc1Cl`, the Potency entry in test [1], in test [2], in test [3], in test [8] and in [5] was “inactive” each time. Moreover, the outcome in [6] was inactive.
`O=C(O)COCC(=O)O`: the Potency entry in test [1], in test [2], in test [3], in test [4] and in test [7] was “inactive” in each case. Moreover, the result in test [6] was inactive.
Turning to `COc1cc(CNC(=O)CCCC/C=C/C(C)C)ccc1O`, the Potency entry in [1], in [2], in test [3], in [7] and in test [5] was “inactive” in each case. Further, the call in [6] was inactive.
For `N#CCCCC(C#N)CCC#N` (stereo unspecified), the Potency entry in [1], in [2], in test [3], in test [4], in [7] and in test [5] was “inactive” in each case. Further, the compound was called inactive in test [6].
`CCc1ccc(C(=O)C(C)CN2CCCCC2)cc1` (stereo unspecified): the Potency result in test [1], in [2], in test [3], in test [4] and in test [7] was “inactive” in each case. Moreover, the compound was called inactive in [6].
As for `Cc1cc(C)c(C)c(O)c1`, the Potency entry in [1], in [2], in [3], in test [4] and in test [5] was “inactive” in each case. In addition, the compound was called inactive in test [6].
Turning to `Nc1cccc2c(=O)[nH][nH]c(=O)c12`, the Potency result in test [1], in [2], in [3] and in test [5] was “inactive” in each case. The Potency in test [4] was 24.5 µM (active). For the same compound, the result in [6] was inactive.
On to `CCCCC(CC)COCCC#N` (stereo unspecified), for which the Potency result in test [1], in test [2], in [3], in test [4] and in test [7] was “inactive” throughout. Further, the call in test [6] was inactive.
`CC(C)C[C@H](NC(=O)[C@H](Cc1ccccc1)NC(=O)c1cnccn1)B(O)O`: the Potency result in [1], in test [2] and in test [5] was “inactive” in each case. For the same compound, the values for the Potency in test [3] and in [4] were 0.0473 µM (active) and 4.22 µM (active), respectively. Also, in test [6], the result was inactive.
Consider `C=CC(O)CCCCC` (stereo unspecified), for which the Potency entry in test [1], in test [2], in test [3], in test [4] and in [7] was “inactive” each time. The compound was classed as inactive in [6].
On to `COC(=O)Cc1cccc2ccccc12`, for which the Potency result in test [1], in test [2], in [3], in test [8], in test [7] and in [5] was “inactive” in each case. Further, the compound was called inactive in test [6].
For `O=C(N[C@@H](Cc1ccccc1)[C@@H](O)C(=O)N1C[C@@H](O)[C@@H](O)C1)c1cc2cc(Cl)ccc2[nH]1`, the Potency result in test [1], in test [2], in test [3], in test [7] and in test [5] was “inactive” in each case. For the same compound, the compound was called inactive in [6].
For the compound `Oc1ccc(CCNCCCCCCNCCc2ccccc2)cc1O`, the Potency result in [1], in test [3], in test [4] and in test [5] was “inactive” each time. Moreover, the Potency in [2] is 9.44 µM (active). Besides, the compound was called inactive in [6].
Consider `Cc1c(Cl)cccc1Nc1ccccc1C(=O)O`, for which the Potency entry in test [1], in [2], in test [3], in test [4] and in test [5] was “inactive” in each case. Further, in test [6], the call was inactive.
As to `O=C(O)c1cc(C(=O)O)cc([N+](=O)[O-])c1`, the Potency result in [1], in test [2], in [3], in test [4] and in [7] was “inactive” in each case. Further, the result in test [6] was inactive.
On to `CC(C(=O)O)c1ccc(/C=C2\CCCCC2=O)cc1` (stereo unspecified), for which the Potency entry in [1], in [2], in test [3] and in [4] was “inactive” each time. Moreover, the outcome in [6] was inactive.
`CCCCCCCCCCCCCCCCN`: the Potency entry in [1], in [2], in test [3], in test [4], in test [7] and in test [5] was “inactive” throughout. For the same compound, the compound was called inactive in test [6].
For `O=C(OCCN1CCOCC1)c1cccnc1Nc1cccc(C(F)(F)F)c1`, the Potency result in test [1], in test [2], in test [3], in [8] and in test [5] was “inactive” throughout.
In the case of `O=[N+]([O-])c1ccc(Cl)cc1Cl`, the Potency result in test [1], in [2], in test [3], in test [4] and in [7] was “inactive” throughout. For the same compound, the outcome in [6] was inactive.
Take `O=C(O)CNc1ccccc1`: the Potency result in [1], in test [2], in test [3], in test [4] and in test [7] was “inactive” each time. In test [6], the call was inactive.
For the compound `O=C(O)CCc1nc2ccccc2[nH]1`, the Potency entry in test [1], in test [2], in test [3], in [4] and in test [5] was “inactive” each time.
On to `CCc1cnc(C(=O)O)c(C(=O)O)c1`, for which the Potency result in test [1], in test [2], in [3], in [7] and in test [5] was “inactive” in each case.
Take `CCCCCCCCCC(C)C=O` (stereo unspecified): the Potency entry in test [1], in test [2] and in test [3] was “inactive” each time. Further, the Potency in test [4] is 48.6 µM (active). Further, the compound was called inactive in test [6].
With `C=CC(=O)NC(C)(C)C`, the Potency entry in test [1], in test [2], in test [3], in [4], in test [7] and in test [5] was “inactive” throughout. Further, the compound was called inactive in test [6].
Consider `Cc1cc(C)n(CO)n1`, for which the Potency entry in test [1], in [2], in [3], in test [4] and in test [5] was “inactive” each time. Besides, the result in test [6] was inactive.
`CCCCCCCCCCCCSC#N`: the Potency entry in test [1], in [2], in [3], in test [7] and in test [5] was “inactive” in each case. Further, the call in [6] was inactive.
As for `Cc1ccc(S(=O)(=O)NC(=O)NC2CCCC2)cc1`, the Potency entry in [1], in test [2], in test [3] and in test [4] was “inactive” throughout. Besides, in test [6], the compound was classed as inactive.
As to `CCCCCCCCOCCCN`, the Potency result in test [1], in test [3], in [8] and in [5] was “inactive” each time. In addition, in test [2], the Potency was 30.6 µM (active). Besides, in test [6], the result was inactive.
Turning to `Cc1ccc(NC(=O)c2ccc(CN3CCN(C)CC3)cc2)cc1Nc1nccc(-c2cccnc2)n1`, the Potency entry in test [1], in test [3], in [8], in test [7] and in test [5] was “inactive” throughout. The Potency in test [2] is 2.66 µM (active). Besides, the result in test [6] was inactive.
In the case of `O=C1c2ccccc2C(=O)C1c1ccc2ccccc2n1`, in [1], the Potency is 0.121 µM (active). The Potency result in test [2], in [3] and in [4] was “inactive” throughout. In test [6], the result was inactive.
As to `CC(C)NC(=O)c1ccccc1N`, the Potency result in test [1], in [2], in [3], in test [4], in [7] and in test [5] was “inactive” each time. Further, the outcome in test [6] was inactive.
Regarding `O=C(NC1CCN(CCc2c[nH]c3ccccc23)CC1)c1ccccc1`, the Potency entry in [1], in test [9], in [10] and in test [7] was “inactive” each time. In test [6], the result was inactive.
